Most compounds without a hit are left out; they make up all but 2.7% or so of the library.
mIDH1 inhibitor: inhibitors of human mutant IDH1 R132H; O75874; IDH1-R132H enzyme, NADPH consumption, diaphorase/resazurin fluorescence; Potency, µM (titrated, usually from 76.6 µM), for inactives: top-dose activity change, negative = inhibition, actives largely listed as inhibitors; 390,000 tested, 0.093% active; AID 602179; note: potency is the fitted concentration of half-maximal effect; % is set by controls: 0 for no effect and ±100 for the full control effect; nearly all actives have a fitted effect of over 65% in size
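IDH1-R132H (0.5 ug/mL) preincubated 30 min with compound, then NADPH (0.016 mM) and alpha-KG (2 mM) added; 80 min at RT, pH 7.5. Remaining NADPH coupled via diaphorase/resazurin to fluorescence (540/590 nm); concentration-response curves normalized to no-enzyme control.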
Nrf2 activator: activators of Nrf2 (ARE) signaling; Potency, µM (top dose mostly 46.1 µM), for inactives: at the top dose activation, most hits filed as activators; 410,000 tested, 0.31% active; AREc32 ARE-luciferase reporter (MCF7-derived line), luminescence, 24 h; note: potency is the fitted concentration of half-maximal effect; % of control where 0% means no effect; nearly all actives have a fitted effect of over 65% in size
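ARE activation measured as luciferase luminescence (Steady-Glo, 30 min RT) in AREc32_Fluc cells after 24 hr compound exposure at 37 deg C, 5% CO2; cells seeded overnight at 1000/well in OPTI-MEM, 5% FBS.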
A549 viability: counter-screen for Nrf2 inhibitors: cytotoxicity in A549 cells; 390,000 tested, 0.16% active; Potency, µM (series often up to 46 µM), without a hit: at the highest dose activity change, negative = cytotoxicity, actives largely listed as inhibitors; AID 504648; A549 ARE-Fluc cells, CellTiter-Fluor viability, 18-24 h; note: potency is the fitted concentration of half-maximal effect; % is set by controls: 0 for no effect and ±100 for the full control effect
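A549 ARE_Fluc cells in 5% FBS OPTI-MEM were exposed to compounds in concentration-response for 18-24 h at 37 deg C. Viability was read by CellTiter-Fluor fluorescence (Ex 405/Em 525) after 30 min, before the luciferase read.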
Nrf2 inh: blocks Nrf2 signaling; 360,000 tested, 2.1% active; Potency, µM (top dose mostly 46 µM), inactives show at the highest dose activity change, negative = inhibition, most hits filed as inhibitors; A549 ARE-Fluc reporter, luciferase luminescence, 18-24 h; AID 504444; note: potency is the fitted concentration of half-maximal effect; % is set by controls: 0 for no effect and ±100 for the full control effect; nearly all actives have a fitted effect of over 60% in size
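In this cell-based qHTS, ARE-driven firefly luciferase in A549 cells reports Nrf2 activity; the luminescent signal after BugLite lysis is the measured value, with a prior CellTiter-Fluor read for cell health.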
ALOX12 inh: ALOX12 (human) lipoxygenase inhibition. purified 12hLO, xylenol orange hydroperoxide absorbance. Potency, µM (highest dose often 108 µM), for inactives: at the highest dose activity change, negative = inhibition, usual class: inhibitors. 580,000 tested, 1.1% active; note: potency is the fitted concentration of half-maximal effect; % is set by controls: 0 for no effect and ±100 for the full control effect
Target sequence (P18054 whole entry, looked up): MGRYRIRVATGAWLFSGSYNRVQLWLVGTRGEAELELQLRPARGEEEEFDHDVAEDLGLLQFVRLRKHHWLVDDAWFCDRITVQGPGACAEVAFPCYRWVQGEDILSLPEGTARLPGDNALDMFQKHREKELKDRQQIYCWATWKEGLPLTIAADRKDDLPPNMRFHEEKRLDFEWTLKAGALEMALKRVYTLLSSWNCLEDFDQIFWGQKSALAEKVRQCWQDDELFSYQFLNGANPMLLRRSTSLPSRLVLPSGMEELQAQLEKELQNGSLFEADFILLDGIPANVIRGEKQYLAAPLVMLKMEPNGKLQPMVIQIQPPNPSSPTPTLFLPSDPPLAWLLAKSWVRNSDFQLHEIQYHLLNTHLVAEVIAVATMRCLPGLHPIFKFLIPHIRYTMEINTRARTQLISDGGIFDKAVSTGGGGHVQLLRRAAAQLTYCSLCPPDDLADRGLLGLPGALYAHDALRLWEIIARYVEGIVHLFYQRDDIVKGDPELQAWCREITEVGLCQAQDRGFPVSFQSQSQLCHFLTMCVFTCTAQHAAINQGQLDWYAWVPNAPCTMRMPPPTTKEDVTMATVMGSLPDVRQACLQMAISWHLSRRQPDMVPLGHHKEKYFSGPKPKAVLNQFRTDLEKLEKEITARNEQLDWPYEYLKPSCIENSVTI
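Hydroperoxide product was detected by ferrous iron/xylenol orange as the 573 to 405 nm absorbance ratio. Arachidonic acid at 40 uM (final) was turned over for 30 min at room temperature by 150 nM human 12hLO, pH 7.0 Hepes buffer, after 15 min compound preincubation.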
LDHA inh: LDHA (human) enzyme inhibition. purified LDHA, NADH/diaphorase-resazurin fluorescence; stronger effect = lower value. activity change, % (values are at about 110 or 230 µM). P00338. 480,000 tested, 0.15% active; in the data active = activity change below about -30%; inconclusive = mostly about -25% to -30%;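 note: plate controls were DMSO wells for no effect and wells without enzyme for full effect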
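Resorufin fluorescence (ex540/em590), read at 0 and 20 min after diaphorase/resazurin addition, reports the NADH left after a 5 min room-temperature reaction of 2 nM human LDH5 with 0.06 mM NADH and 0.2 mM pyruvate.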
* marks the source's active call; other numbers are inactive results; ? = inconclusive; · = no result given; ! = not active in a repeat; [ ] = another dose, or the depositor's remark. Unless noted, calls come from the whole dose curve; as a rule, active = well fitted curve in the direction sought with a large enough effect; inconclusive = small, poorly fitted or top-dose-only effect, or another doubt; inactive = no such curve, though single readings can be large; an effect the other way counts as inactive or inconclusive.

SMILES	mIDH1 inhibitor	Nrf2 activator	A549 viability	Nrf2 inh	ALOX12 inh	LDHA inh
Cc1nc(S(=O)(=O)NC2CCCCC2)c(C#N)c(C)c1Cl	7.8%	12.6µM*	-8.5%	-9.1%	-23.3%	-1.4
N#Cc1c(-c2ccccc2)nc(SCC(=O)Nc2ccccc2)[nH]c1=O	0.2%	0.2%	1.0%	16.4%	-28.5%	-4.4
Nc1c(C(=O)Nc2ccc(Cl)c(C(F)(F)F)c2)sc2nc(-c3ccncc3)ccc12	42.8%	0.4%	-3.6%	7.31µM*	-22.1%	-6.8
CC(=O)c1c(C)[nH]c(C(=O)OCC(=O)Nc2cccnc2Cl)c1C	-0.3%	3.3%	4.2%	25.9µM*	-5.9%	-9.1
CS(=O)(=O)c1ccc(NC(=O)c2cccc(S(=O)(=O)N3CCN(Cc4ccccc4)CC3)c2)cc1	4.0%	0.1%	-17.2%	13µM*	0.0%	2.7
CN(C(=O)c1cccc(NC(=O)Cc2ccc(NC(=O)C3CCCN(C(=O)CCc4ccccc4)C3)cc2)c1)C1CCCC1 (centres undefined)	-0.5%[38.3 µM]	4.3%	?	20.6µM*	-3.4%	-4.0
CN(C)CCCNc1c2c(nc3ccccc13)CCC2	2.0%	-2.5%	13µM*	5.1%	-19.8%	-0.4
O=C(CSc1ncnc2[nH]ncc12)Nc1nc(-c2ccc(F)c(F)c2)cs1	1.5%	6.8%	7.1%	6.51µM*	9.4%	-4.4
O=C(Cc1cccs1)Nc1ccc(-c2nnc(-c3ccccc3)o2)cc1	-0.7%	4.2%	0.3%	10.3%	4.8%	-2.6
Cc1ccc(-c2csc(=Nc3cccnc3)n2CCCn2ccnc2)cc1C	-1.1%	0.2%	-5.8%	18.4µM*	-2.2%	-7.0
O=C(NC1CC2CC1C1CCCC21)c1ccc(Cl)nc1 (centres undefined)	·	·	·	·	28.2%	0.8
COc1ccc2c(c1)CC/C(=C/c1cc(OC)c(OC)c(OC)c1)C2=O	7.5%	25.5%	2.6%	-2.5%	19.4%	9.2
O=C(Nc1ncc(Cc2ccccc2)s1)C1CCN(C(=O)c2ccco2)CC1	·	·	-10.6%	20.6µM*	·	-1.7
N#Cc1nc(N2CCCCC2)nc(N2CCOCC2)n1	-2.2%	-0.2%	-6.5%	?	20.6%	-0.7
CCn1c(SCC(=O)Nc2nncs2)nnc1C1CCCC1	·	·	·	·	7.6%	-8.0
Cc1ccc(C(=O)c2cc(O)c(O)c([N+](=O)[O-])c2)cc1	·	·	·	·	0.0544µM*	·
O=S(=O)(c1ccc(SCc2ccc(Cl)cc2)nc1)N1CCCC1	6.9%	0.6%	4.4%	?	-2.7%	1.6
O=[N+]([O-])/C=C/c1cn(Cc2ccc(Cl)cc2)c2ccccc12	?	0.1%	-16.8%	?	?	1.9
Cc1ccccc1Nc1nc(Nc2ccccc2C)nc(SC2=NCCS2)n1	6.1%	-0.2%	-22.4%	25.9µM*	6.4%	-7.2
COc1ccccc1CNC(=O)C(=O)NCC(c1cccnc1)N1CCN(c2ccc(F)cc2)CC1 (centres undefined)	4.2%	0.0%	?	20.6µM*	-10.8%	-8.7
Cc1nc2cc(F)cc(C(=O)NCC(C)N(C)c3ccccc3)c2nc1C (centres undefined)	·	·	·	·	-4.7%	?
Cc1ccc(S(=O)(=O)N2CCN(C(=O)c3nn(C(C)C)c(=O)c4ccccc34)CC2)cc1	·	·	·	·	8.5%	0.1
N#CC1=C(SCC(=O)Nc2ccc(Br)cc2)NC(=O)CC1c1ccc2c(c1)OCO2 (centres undefined)	·	·	·	·	10.6%	0.5
CCn1c(=O)c2c(n3c(=S)[nH]nc13)-c1ccccc1CC21CCCCC1	-19.4%	0.5%[9.22 µM]	-3.4%	-11.7%	14.1µM*	-6.8
Cc1ccc(-c2onc3ccc(-c4cc(C(=O)O)c5cc(Br)ccc5n4)cc23)cc1	·	·	·	·	7.94µM*	8.8
SMILES	mIDH1 inhibitor	Nrf2 activator	A549 viability	Nrf2 inh	ALOX12 inh	LDHA inh
Cc1cc(N2C(=O)C(O)=C(C(=O)c3cc4ccccc4o3)C2c2cccc(Br)c2)no1 (centres undefined)	-7.2%	7.0%	-0.2%	6.8%	44.7µM*	-22.2
CCCCCCCCOC(=O)/C(C#N)=C/c1ccc(-c2ccccc2)o1	·	·	·	·	?	-3.8
CCCCNC(=O)NC(c1ccccc1)c1ccccn1 (centres undefined)	·	·	·	·	43.4%	6.9
COc1ccc(C)cc1C(C)NC(=O)c1cc(=O)[nH]c2ccccc12 (centres undefined)	·	·	·	·	?	-1.2
COC(=O)c1cc(-c2ccc(OC)c(OC)c2)nc2onc(C(C)C)c12	·	·	·	·	?	13.2
Cc1ccc(F)cc1NC(=O)COC(=O)c1ccc2ccccc2n1	·	·	·	·	-29.5%	-3.1
COC(=O)c1sccc1S(=O)(=O)N(CC(=O)Nc1cc(C)ccc1C)c1ccccc1	·	·	·	·	-1.9%	3.0
COc1cc(F)ccc1CN1CCCC2(Cc3ccccc3CNC2=O)C1 (centres undefined)	·	·	·	·	8.7%[6.33 µM]	·
Cc1ccc(NC(=S)NNc2ncc(C(F)(F)F)cc2Cl)c(C)c1	-2.9%	-0.6%	-12.1%	?	0.0%	-4.4
O=C(NCCC1=CCCCC1)c1ccc(Cl)c(S(=O)(=O)N2CCOCC2)c1	-1.0%	2.8%	5.5%	?	-23.0%	-5.4
Cc1nc(-c2ccccc2)sc1-c1ccccc1	·	·	·	·	-12.7%	-0.1
COc1ccccc1CC(=O)Nc1cc(OC)c(NC(=O)c2ccccc2)cc1OC	3.9%	15.7%	-17.5%	14.6µM*	?	2.7
Cc1ccc(C(=O)Nc2ccc3ccccc3n2)cc1	2.9%	2.8%	3.9%	?	6.8%	-4.9
COc1ccc2oc(=O)cc(-c3cc4cccc(OC)c4o3)c2c1	17.9%	-0.3%	-0.2%	-4.7%	-0.7%	-33.3*!
COc1ccc(CCNC(=O)[C@H](C)N2C(=O)N3CCc4c([nH]c5ccccc45)[C@@]3(C)C2=O)cc1OC	-10.3%	3.5%	-17.7%	16.4µM*	3.2%	-0.6
O=C1C(NS(=O)(=O)c2cccs2)=C(N2CCN(c3cccc(Cl)c3)CC2)C(=O)c2ccccc21	5.7%	8.6%	?	20.6µM*	?	14.7
O=C(Cc1cccc2ccccc12)Nc1ccc(-c2cc3ccccc3oc2=O)cc1	5.7%	-3.0%	-6.1%	5.8µM*	0.1%	-3.5
Cc1ccccc1NC(=O)C1CCN(S(=O)(=O)c2ccc3c(c2)NC(=O)C(C)S3)CC1 (centres undefined)	0.0%	0.0%	-1.8%	-12.3%	-4.5%	-0.5
O=S(=O)(Nc1cccc2ncccc12)c1cccs1	20.0%	?	?	20.6µM*	·	15.0
